# From the supplement of paper PMC8728848
# The full list was thinned out, with the strongest signals kept by preference.
# B1: Cp ZmpB (Clostridium perfringens), Q0TR08 (protein)
# chain: MNKRKIAAIILATMITNLSATTIDVLAQELNTKNNSKVEVSHDDESHQARVSKFDLYNSDKLDAYNQEFQVSRSNIKSINNNGGKYNSSTIDKAIDGNLETHWETGKPNDANFTNEVVVTFNEITNIDRIVYSARRDSARGKGFAKEFEIYASLKDEGDDFNLVSSGEYTESTRDLVEIKFNPTDFKRLKFKFKKADQNWASAAEFMFYKEDKLNEKFNGLFTDSSMNKVSEEFNTLEKLNAFENELKDHPIYDLYKEGLNNARAILTETSENPTKATLGQITYNLNDDYNNQYRMPYKNIKAIKNNGRHYAAQNIEKAIDNDVNTYWETGTLNSSSFNNEVEVEFNDLVTLDRIVYGSRQSDLKGFAEEVYIYASRTSKGDTYKLVATGAHEATKGLVEAKFEPTEFKRVKFKFKKSKQNSATLNELMFYKPDEVYSSIPKLFTDGTMSELSEEFNSLEKINAFKEKAKNHPLYNDFNETIELAESLISNPRKEDVLELEMRGDSISEAKKRKVWNFQDWQITGLSARAGDKITVYVDVAEGDPTPTLLYKQSLTQHGGATSFQLKPGKNEITIPEINYESNGIPKDVIQGGDLFFTNYKSDSQKRAPKVRIEGASKYPVFILGKSDENEVMKELEAYVEKIKAEPKTTPNIFAVSSNKSLEFVQATYALDWYKKNNKTPKYTAEQWDQYIADAMGFWGFDNSKDVNSDFNFRIMPMVKNLSGGAFMNAGNGVIGIRPGNQDAILAANKGWGVAHELGHNFDTGGRTIVEVTNNMMPLFFESKYKTKTRITDQNIWENNTYPKVGLDDYSNNELYNKADSTHLAQLAPLWQLYLYDNTFYGKFERQFRERDFGNKNREDIYKSWVVAASDAMELDLTEFFARHGIRVDDKVKEDLAKYPKPDKKIYYLNDLAMNYKGDGFTENAKVSVSTSGSNGNIKLSFSVDDENKDNILGYEIRRDGKYVGFTSNDSFVDTKSNLDEDGVYVVTPYDRKLNTLNPIEVNALQPTLSVNPVITLALGEEFNEEEYIVAKDIKGNSLSESVKVKSSNVNTSKVGEYEVLYSLEDSKGNEYTKTSKVNVVSRKEYMSDLTPKQSSNGWGTVRKDKSISGGVIGLTRDGDFVDYNKGLGLHSNAEYVYDLEGKDYDYFESYVGVDKAMSSRPASSVIFKVLVDGEEKFNSGVMRSTTPQKYVKVDVKNAKELKLIVNDAGDGDSSDHASFGDAKLATLSSKPIIKGENLAYSMDEKVDLMKGITATDIEDGNITSKVQIKSSDFVEGKSGIFTVVYSVTDSDGLTSECSRTIAVTDKETQLSDLNWKSATIGSGSVRKDRAVSGNQIRLLNEDNSVETFAKGIGTHSYSEIVYNSEGYDIFDTWVGIDRHVADKKVSSVKFKVYVDGELKAETDVMRIDTPKKRLVVDVRNSKEIKLVVDVADNGNNWDHADWADAKFRNLAEYDASELNKAIEEAKKLDLNNYTEESSEALKNAISKGEEALLSKDKETINSALEELNKEMNSLVKVDLNAVINIPDKYLLKSIQNQLNKTGDITLGDMYSLTTLTLSGVEDLTGLENAKNLETLNMDYNEVKDLRPLSKLKKLNTLNAQEQFIAAGELKPSNGKVIGDSKVYNREGKNVAKTIRVVDKNGNTILEQDAKDEFTINTKDLSSGLYGVHVLFEDEGFSGVMFYLFNV
# Columns and labels:
# Assay in all cases: glycan array binding signal (z-score within array); higher = stronger binding
# Settings in all cases: glycan notation: IUPAC condensed, linker removed
# Fuc(a1-2)Gal = target: Fuc(a1-2)Gal
# Summary of the method: (§1)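 Glycan array data were curated from 3228 arrays in the Consortium for Functional Glycomics database and kept only where the protein sequence was available. Glycan names were converted to IUPAC-condensed notation, and columns mapping to the same glycan were averaged. The binding signal is a within-array Z-score, averaged across arrays of the same protein sequence at different concentrations or buffers and across linkers. Negative Z-scores can be read as non-binding.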
# Fuc(a1-2)Gal(b1-3)GlcNAc = target: Fuc(a1-2)Gal(b1-3)GlcNAc
# Summary of the method: as §1
# Fuc(a1-2)Gal(b1-4)Glc6S = target: Fuc(a1-2)Gal(b1-4)Glc6S
# Summary of the method: as §1
# [1] = target: Fuc(a1-2)Gal(b1-4)[Fuc(a1-3)]GlcNAc(b1-2)Man(a1-3)[Fuc(a1-2)Gal(b1-4)[Fuc(a1-3)]GlcNAc(b1-2)Man(a1-6)]Man(b1-4)GlcNAc(b1-4)[Fuc(a1-6)]GlcNAc
# Summary of the method: as §1
# [2] = target: Fuc(a1-2)Gal6S(b1-3)GlcNAc
# Summary of the method: as §1
# [3] = target: Fuc(a1-2)[GalNAc(a1-3)]Gal(b1-4)GlcNAc
# Summary of the method: as §1
# [4] = target: Fuc(a1-2)[GalNAc(a1-3)]Gal(b1-4)GlcNAc(b1-2)Man(a1-3)[Fuc(a1-2)[GalNAc(a1-3)]Gal(b1-4)GlcNAc(b1-2)Man(a1-6)]Man(b1-4)GlcNAc(b1-4)[Fuc(a1-6)]GlcNAc
# Summary of the method: as §1
# [5] = target: Fuc(a1-3)[Gal(b1-4)]GlcNAc(b1-6)GalNAc
# Summary of the method: as §1
# [6] = target: Gal(a1-3)Gal(b1-3)GlcNAc(b1-3)GalNAc
# Summary of the method: as §1
# [7] = target: Gal(a1-4)Gal(b1-3)GlcNAc(b1-2)Man(a1-3)[Gal(a1-4)Gal(b1-3)GlcNAc(b1-2)Man(a1-6)]Man(b1-4)GlcNAc(b1-4)GlcNAc
# Summary of the method: as §1
# [8] = target: Gal(b1-3)GlcNAc(b1-2)Man(a1-3)[Gal(b1-3)GlcNAc(b1-2)Man(a1-6)]Man(b1-4)GlcNAc(b1-4)[Fuc(a1-6)]GlcNAc
# Summary of the method: as §1
# [9] = target: Gal(b1-3)GlcNAc(b1-6)[Gal(b1-3)]GalNAc
# Summary of the method: as §1
# [10] = target: Gal(b1-4)GalNAc(a1-3)[Fuc(a1-2)]Gal(b1-4)GlcNAc
# Summary of the method: as §1
# Gal(b1-4)GlcNAc(b1-2)Man = target: Gal(b1-4)GlcNAc(b1-2)Man
# Summary of the method: as §1
# [11] = target: Gal(b1-4)GlcNAc(b1-2)Man(a1-3)[Man(a1-6)]Man(b1-4)GlcNAc(b1-4)GlcNAc
# Summary of the method: as §1
# [12] = target: Gal(b1-4)GlcNAc(b1-3)Gal(b1-3)GlcNAc
# Summary of the method: as §1
# [13] = target: Gal(b1-4)GlcNAc(b1-3)Gal(b1-4)GlcNAc(b1-3)Gal(b1-4)GlcNAc(b1-2)[Gal(b1-4)GlcNAc(b1-3)Gal(b1-4)GlcNAc(b1-3)Gal(b1-4)GlcNAc(b1-6)]Man(a1-6)[Gal(b1-4)GlcNAc(b1-3)Gal(b1-4)GlcNAc(b1-3)Gal(b1-4)GlcNAc(b1-2)Man(a1-3)]Man(b1-4)GlcNAc(b1-4)[Fuc(a1-6)]GlcNAc
# Summary of the method: as §1
# [14] = target: Gal(b1-4)GlcNAc(b1-3)Gal(b1-4)GlcNAc(b1-3)Gal(b1-4)GlcNAc(b1-3)Gal(b1-4)GlcNAc(b1-2)[Gal(b1-4)GlcNAc(b1-3)Gal(b1-4)GlcNAc(b1-3)Gal(b1-4)GlcNAc(b1-3)Gal(b1-4)GlcNAc(b1-6)]Man(a1-6)[Gal(b1-4)GlcNAc(b1-3)Gal(b1-4)GlcNAc(b1-3)Gal(b1-4)GlcNAc(b1-3)Gal(b1-4)GlcNAc(b1-2)Man(a1-3)]Man(b1-4)GlcNAc(b1-4)[Fuc(a1-6)]GlcNAc
# Summary of the method: as §1
# [15] = target: Gal(b1-4)GlcNAc(b1-3)Gal(b1-4)GlcNAc(b1-3)Gal(b1-4)GlcNAc(b1-3)Gal(b1-4)GlcNAc(b1-3)Gal(b1-4)GlcNAc(b1-2)[Gal(b1-4)GlcNAc(b1-3)Gal(b1-4)GlcNAc(b1-3)Gal(b1-4)GlcNAc(b1-3)Gal(b1-4)GlcNAc(b1-3)Gal(b1-4)GlcNAc(b1-6)]Man(a1-6)[Gal(b1-4)GlcNAc(b1-3)Gal(b1-4)GlcNAc(b1-3)Gal(b1-4)GlcNAc(b1-3)Gal(b1-4)GlcNAc(b1-3)Gal(b1-4)GlcNAc(b1-2)Man(a1-3)]Man(b1-4)GlcNAc(b1-4)[Fuc(a1-6)]GlcNAc
# Summary of the method: as §1
# [16] = target: Gal(b1-4)GlcNAc(b1-3)Gal(b1-4)[Fuc(a1-3)]GlcNAc(b1-3)Gal(b1-4)[Fuc(a1-3)]GlcNAc
# Summary of the method: as §1
# [17] = target: Gal(b1-4)GlcNAc(b1-3)[Gal(b1-4)GlcNAc(b1-6)]Gal(b1-4)GlcNAc
# Summary of the method: as §1
# [18] = target: Gal(b1-4)GlcNAc(b1-6)[Gal(b1-4)GlcNAc(b1-3)]GalNAc
# Summary of the method: as §1
# [19] = target: Gal3S(b1-3)[Fuc(a1-4)]GlcNAc
# Summary of the method: as §1
binder,measurement,setting,value
B1,glycan array binding signal (z-score),Fuc(a1-2)Gal,22.4
same,glycan array binding signal (z-score),Fuc(a1-2)Gal(b1-3)GlcNAc,-0.148
same,glycan array binding signal (z-score),Fuc(a1-2)Gal(b1-4)Glc6S,-0.219
same,glycan array binding signal (z-score),[1],-0.251
same,glycan array binding signal (z-score),[2],-0.122
same,glycan array binding signal (z-score),[3],-0.068
same,glycan array binding signal (z-score),[4],-0.353
same,glycan array binding signal (z-score),[5],-0.181
same,glycan array binding signal (z-score),[6],-0.001
same,glycan array binding signal (z-score),[7],-0.252
same,glycan array binding signal (z-score),[8],-0.193
same,glycan array binding signal (z-score),[9],0.823
same,glycan array binding signal (z-score),[10],0.022
same,glycan array binding signal (z-score),Gal(b1-4)GlcNAc(b1-2)Man,0.161
same,glycan array binding signal (z-score),[11],-0.033
same,glycan array binding signal (z-score),[12],1.39
same,glycan array binding signal (z-score),[13],-0.102
same,glycan array binding signal (z-score),[14],-0.093
same,glycan array binding signal (z-score),[15],3.56
same,glycan array binding signal (z-score),[16],-0.332
same,glycan array binding signal (z-score),[17],-0.301
same,glycan array binding signal (z-score),[18],0.086
same,glycan array binding signal (z-score),[19],-0.055
